Results published in ChEMBL document CHEMBL1961873, “Compounds: GSK PKIS; Assays: Nanosyn kinase panel” (2012).

Key:
[1] = biological target: Mast/stem cell growth factor receptor Kit (Homo sapiens) (UniProt P10721); settings: at 1 µM
[2] = tested on: Mast/stem cell growth factor receptor Kit (Homo sapiens), P10721 [D816V]; settings: at 0.1 µM
[3] = tested on: Mast/stem cell growth factor receptor Kit (Homo sapiens), P10721 [D816V]; settings: at 1 µM
[4] = tested on: Mast/stem cell growth factor receptor Kit (Homo sapiens), P10721 [T670I]; settings: at 0.1 µM
Mast/stem cell growth factor receptor Kit (Homo sapiens), P10721 [T670I], sequence (P10721 whole entry T670I): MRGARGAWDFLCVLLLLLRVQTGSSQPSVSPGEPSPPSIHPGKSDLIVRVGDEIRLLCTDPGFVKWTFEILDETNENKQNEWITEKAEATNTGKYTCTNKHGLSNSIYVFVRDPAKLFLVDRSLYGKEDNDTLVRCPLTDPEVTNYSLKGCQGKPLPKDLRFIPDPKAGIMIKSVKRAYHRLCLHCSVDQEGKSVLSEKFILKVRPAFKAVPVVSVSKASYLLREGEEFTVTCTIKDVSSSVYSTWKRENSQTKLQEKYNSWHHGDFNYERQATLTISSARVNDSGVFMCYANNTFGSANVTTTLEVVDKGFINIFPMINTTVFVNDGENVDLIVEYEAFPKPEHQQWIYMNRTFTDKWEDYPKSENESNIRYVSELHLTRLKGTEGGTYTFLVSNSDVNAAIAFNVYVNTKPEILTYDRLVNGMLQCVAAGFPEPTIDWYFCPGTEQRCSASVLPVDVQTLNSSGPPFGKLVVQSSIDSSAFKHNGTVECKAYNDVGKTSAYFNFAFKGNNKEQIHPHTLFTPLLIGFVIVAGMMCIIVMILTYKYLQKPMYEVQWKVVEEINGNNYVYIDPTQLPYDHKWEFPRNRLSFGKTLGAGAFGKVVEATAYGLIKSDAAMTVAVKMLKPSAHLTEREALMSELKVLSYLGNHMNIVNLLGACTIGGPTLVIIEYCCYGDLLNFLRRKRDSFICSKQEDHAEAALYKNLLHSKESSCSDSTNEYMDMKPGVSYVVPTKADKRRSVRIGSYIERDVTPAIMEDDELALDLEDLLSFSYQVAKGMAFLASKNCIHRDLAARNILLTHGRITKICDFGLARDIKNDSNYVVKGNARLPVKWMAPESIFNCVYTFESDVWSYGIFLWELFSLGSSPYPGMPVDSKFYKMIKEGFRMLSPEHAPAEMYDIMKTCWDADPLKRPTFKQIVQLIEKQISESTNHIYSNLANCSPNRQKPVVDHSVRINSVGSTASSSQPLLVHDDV

[5] = tested on: Mast/stem cell growth factor receptor Kit (Homo sapiens), P10721 [T670I]; settings: at 1 µM
[6] = tested on: Mast/stem cell growth factor receptor Kit (Homo sapiens), P10721 [V560G]; settings: at 0.1 µM
Mast/stem cell growth factor receptor Kit (Homo sapiens), P10721 [V560G], sequence (P10721 whole entry V560G): as the sequence (P10721 whole entry T670I) above, with V560G, I670T counted along it

[7] = tested on: Mast/stem cell growth factor receptor Kit (Homo sapiens), P10721 [V560G]; settings: at 1 µM
[8] = biological target: Tyrosine-protein kinase Lck (Homo sapiens) (UniProt P06239); settings: at 0.1 µM
Tyrosine-protein kinase Lck (Homo sapiens), sequence (P06239 2-509 limits assumed): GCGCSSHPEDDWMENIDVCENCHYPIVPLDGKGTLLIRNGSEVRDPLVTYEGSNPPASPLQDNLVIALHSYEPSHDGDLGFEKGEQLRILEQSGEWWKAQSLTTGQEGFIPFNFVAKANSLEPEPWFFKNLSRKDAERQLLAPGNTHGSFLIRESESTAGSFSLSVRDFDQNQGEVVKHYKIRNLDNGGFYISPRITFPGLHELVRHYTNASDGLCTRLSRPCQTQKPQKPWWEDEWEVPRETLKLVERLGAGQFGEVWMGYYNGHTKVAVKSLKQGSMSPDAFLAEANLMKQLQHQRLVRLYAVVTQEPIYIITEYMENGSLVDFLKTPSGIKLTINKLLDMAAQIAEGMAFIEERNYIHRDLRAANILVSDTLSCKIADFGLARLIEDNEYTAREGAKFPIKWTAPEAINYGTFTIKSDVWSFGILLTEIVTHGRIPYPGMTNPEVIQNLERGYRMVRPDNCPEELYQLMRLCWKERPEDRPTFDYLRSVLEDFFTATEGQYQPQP

[9] = biological target: Tyrosine-protein kinase Lck (Homo sapiens) (UniProt P06239); settings: at 1 µM
[10] = biological target: Leukocyte tyrosine kinase receptor (Homo sapiens) (UniProt P29376); settings: at 0.1 µM
Leukocyte tyrosine kinase receptor (Homo sapiens), sequence (P29376 whole entry): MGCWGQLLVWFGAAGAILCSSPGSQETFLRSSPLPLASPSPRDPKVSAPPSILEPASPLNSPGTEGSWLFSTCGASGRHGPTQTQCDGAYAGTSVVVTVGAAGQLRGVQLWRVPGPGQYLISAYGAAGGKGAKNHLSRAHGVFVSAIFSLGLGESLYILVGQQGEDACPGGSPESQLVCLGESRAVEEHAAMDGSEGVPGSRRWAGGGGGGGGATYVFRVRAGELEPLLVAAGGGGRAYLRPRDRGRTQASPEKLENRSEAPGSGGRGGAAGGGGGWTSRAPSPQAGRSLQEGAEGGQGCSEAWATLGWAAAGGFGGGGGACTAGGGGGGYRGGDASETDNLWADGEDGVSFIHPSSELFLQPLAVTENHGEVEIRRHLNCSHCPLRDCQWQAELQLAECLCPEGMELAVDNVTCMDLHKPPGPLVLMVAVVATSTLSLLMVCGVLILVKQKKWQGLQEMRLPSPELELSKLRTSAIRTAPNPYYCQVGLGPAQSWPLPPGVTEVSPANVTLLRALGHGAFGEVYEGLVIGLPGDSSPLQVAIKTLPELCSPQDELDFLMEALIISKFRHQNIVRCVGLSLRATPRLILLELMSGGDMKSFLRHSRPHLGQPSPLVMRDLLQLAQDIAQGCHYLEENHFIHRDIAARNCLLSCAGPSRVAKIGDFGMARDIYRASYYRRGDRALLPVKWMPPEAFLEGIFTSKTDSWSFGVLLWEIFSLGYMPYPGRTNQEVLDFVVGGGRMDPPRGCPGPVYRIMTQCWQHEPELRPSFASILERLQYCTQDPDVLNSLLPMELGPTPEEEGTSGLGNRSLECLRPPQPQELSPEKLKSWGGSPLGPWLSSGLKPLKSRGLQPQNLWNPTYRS

[11] = biological target: Leukocyte tyrosine kinase receptor (Homo sapiens) (UniProt P29376); settings: at 1 µM
[12] = biological target: Tyrosine-protein kinase Lyn (Homo sapiens) (UniProt P07948); settings: at 0.1 µM
Tyrosine-protein kinase Lyn (Homo sapiens), sequence (P07948 2-512 limits assumed): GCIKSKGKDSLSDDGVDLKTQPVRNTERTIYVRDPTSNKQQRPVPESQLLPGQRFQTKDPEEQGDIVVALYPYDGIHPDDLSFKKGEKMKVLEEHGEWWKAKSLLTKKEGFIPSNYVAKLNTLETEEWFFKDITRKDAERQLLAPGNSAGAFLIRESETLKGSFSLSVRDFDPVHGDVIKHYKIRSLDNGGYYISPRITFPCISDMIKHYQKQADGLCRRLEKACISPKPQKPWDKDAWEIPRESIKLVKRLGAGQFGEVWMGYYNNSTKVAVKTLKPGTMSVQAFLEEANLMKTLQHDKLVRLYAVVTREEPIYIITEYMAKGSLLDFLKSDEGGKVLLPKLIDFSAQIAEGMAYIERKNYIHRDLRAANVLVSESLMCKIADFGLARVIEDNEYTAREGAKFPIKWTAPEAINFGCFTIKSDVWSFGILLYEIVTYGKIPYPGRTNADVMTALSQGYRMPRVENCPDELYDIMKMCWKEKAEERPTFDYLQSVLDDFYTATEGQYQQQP

[13] = biological target: Tyrosine-protein kinase Lyn (Homo sapiens) (UniProt P07948); settings: at 1 µM
[14] = biological target: Tyrosine-protein kinase Lyn (Homo sapiens) (UniProt P07948); settings: at 0.1 µM; remark: listed apart in the source
[15] = biological target: Tyrosine-protein kinase Lyn (Homo sapiens) (UniProt P07948); settings: at 1 µM; remark: listed apart in the source
[16] = biological target: T1, Tyrosine-protein kinase Mer (Homo sapiens) (UniProt Q12866); settings: at 0.1 µM
T1 sequence (whole entry): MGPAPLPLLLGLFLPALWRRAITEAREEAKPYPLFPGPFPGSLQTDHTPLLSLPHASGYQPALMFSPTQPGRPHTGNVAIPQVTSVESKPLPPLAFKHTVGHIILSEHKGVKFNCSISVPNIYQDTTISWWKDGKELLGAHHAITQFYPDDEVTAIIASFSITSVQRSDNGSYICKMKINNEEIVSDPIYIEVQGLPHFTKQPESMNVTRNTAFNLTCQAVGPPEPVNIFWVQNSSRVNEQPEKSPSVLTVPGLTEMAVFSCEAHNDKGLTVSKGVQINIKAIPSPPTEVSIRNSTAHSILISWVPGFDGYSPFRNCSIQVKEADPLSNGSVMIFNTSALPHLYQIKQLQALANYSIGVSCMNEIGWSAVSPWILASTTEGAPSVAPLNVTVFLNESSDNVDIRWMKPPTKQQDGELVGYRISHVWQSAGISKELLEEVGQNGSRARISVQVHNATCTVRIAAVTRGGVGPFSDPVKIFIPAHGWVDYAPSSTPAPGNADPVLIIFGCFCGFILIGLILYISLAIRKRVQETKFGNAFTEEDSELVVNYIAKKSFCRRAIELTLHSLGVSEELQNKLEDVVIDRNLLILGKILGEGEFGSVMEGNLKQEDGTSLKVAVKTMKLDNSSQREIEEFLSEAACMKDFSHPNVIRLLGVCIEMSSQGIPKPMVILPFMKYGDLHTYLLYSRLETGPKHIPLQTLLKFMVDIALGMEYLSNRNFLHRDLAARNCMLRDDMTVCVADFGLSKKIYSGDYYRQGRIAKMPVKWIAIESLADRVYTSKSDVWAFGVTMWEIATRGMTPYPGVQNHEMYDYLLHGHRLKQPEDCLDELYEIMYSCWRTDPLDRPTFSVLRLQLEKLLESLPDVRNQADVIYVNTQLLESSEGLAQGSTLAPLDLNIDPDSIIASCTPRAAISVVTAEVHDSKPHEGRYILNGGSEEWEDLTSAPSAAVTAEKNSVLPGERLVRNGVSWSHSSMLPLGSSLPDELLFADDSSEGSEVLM

[17] = biological target: T1, Tyrosine-protein kinase Mer (Homo sapiens); settings: at 1 µM
[18] = biological target: Hepatocyte growth factor receptor (Homo sapiens) (UniProt P08581); settings: at 0.1 µM
Hepatocyte growth factor receptor (Homo sapiens), sequence (P08581 whole entry): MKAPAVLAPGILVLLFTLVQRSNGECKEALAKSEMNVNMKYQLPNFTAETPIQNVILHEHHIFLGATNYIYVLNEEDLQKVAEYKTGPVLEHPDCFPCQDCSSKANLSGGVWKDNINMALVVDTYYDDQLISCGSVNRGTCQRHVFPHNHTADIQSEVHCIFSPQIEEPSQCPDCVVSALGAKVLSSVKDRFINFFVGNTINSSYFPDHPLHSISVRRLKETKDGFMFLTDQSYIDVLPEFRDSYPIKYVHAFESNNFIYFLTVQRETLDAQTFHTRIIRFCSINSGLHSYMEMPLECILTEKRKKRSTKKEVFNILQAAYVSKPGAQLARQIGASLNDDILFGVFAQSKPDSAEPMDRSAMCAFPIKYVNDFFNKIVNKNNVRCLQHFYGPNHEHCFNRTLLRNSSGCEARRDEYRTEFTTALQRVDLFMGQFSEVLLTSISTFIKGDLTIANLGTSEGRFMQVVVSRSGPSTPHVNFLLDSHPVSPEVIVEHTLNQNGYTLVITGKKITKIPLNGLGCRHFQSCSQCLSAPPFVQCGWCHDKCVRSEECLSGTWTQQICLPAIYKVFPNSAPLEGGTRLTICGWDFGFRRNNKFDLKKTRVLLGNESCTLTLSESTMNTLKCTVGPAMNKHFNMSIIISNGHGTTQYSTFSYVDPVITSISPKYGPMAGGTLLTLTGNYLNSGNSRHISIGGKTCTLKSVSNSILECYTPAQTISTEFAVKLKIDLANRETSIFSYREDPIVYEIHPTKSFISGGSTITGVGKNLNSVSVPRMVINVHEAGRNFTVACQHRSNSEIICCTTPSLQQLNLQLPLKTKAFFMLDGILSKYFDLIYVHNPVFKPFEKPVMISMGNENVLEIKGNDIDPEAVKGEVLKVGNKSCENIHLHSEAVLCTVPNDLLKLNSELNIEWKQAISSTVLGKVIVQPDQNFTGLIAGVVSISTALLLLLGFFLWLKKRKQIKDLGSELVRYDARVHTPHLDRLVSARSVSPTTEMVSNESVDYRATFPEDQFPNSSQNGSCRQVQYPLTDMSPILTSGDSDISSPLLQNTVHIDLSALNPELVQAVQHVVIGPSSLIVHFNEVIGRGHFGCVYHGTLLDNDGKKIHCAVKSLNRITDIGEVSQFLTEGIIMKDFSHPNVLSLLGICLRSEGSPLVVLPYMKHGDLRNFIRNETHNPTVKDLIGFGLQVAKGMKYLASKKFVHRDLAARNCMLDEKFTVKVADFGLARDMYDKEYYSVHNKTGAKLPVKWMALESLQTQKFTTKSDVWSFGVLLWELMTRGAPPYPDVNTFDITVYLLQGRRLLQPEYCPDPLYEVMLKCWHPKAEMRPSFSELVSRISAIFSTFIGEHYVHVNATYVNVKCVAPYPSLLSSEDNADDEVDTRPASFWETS

[19] = biological target: Hepatocyte growth factor receptor (Homo sapiens) (UniProt P08581); settings: at 1 µM
[20] = biological target: T2, Muscle, skeletal receptor tyrosine-protein kinase (Homo sapiens) (UniProt O15146); settings: at 0.1 µM;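 further: values are mean inhibition of MuSK from the GSK PKIS kinase screening panel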
T2 sequence (whole entry): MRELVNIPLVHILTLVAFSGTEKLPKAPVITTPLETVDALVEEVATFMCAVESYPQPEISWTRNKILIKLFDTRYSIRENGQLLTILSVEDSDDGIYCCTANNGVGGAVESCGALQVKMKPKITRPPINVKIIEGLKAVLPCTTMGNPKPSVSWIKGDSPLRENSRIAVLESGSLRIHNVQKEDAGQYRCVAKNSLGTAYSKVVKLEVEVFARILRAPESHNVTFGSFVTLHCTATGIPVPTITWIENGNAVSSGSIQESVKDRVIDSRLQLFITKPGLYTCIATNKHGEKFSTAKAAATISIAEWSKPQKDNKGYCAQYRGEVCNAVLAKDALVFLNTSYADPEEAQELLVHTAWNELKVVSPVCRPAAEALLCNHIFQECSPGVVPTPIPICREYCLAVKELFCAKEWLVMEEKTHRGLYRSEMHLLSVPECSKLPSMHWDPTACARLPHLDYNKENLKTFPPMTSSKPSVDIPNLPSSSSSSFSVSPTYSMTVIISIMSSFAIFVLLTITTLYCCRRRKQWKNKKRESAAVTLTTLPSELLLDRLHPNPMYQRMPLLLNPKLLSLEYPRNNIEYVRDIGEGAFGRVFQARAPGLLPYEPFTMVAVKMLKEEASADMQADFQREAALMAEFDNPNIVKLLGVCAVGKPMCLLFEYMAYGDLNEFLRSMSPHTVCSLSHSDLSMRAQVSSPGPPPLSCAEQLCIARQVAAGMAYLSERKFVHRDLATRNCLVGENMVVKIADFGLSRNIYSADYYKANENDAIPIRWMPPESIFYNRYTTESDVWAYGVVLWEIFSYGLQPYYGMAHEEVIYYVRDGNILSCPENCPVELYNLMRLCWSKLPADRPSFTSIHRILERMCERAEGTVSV

Mast/stem cell growth factor receptor Kit (Homo sapiens), sequence (P10721 whole entry): as the sequence (P10721 whole entry T670I) above, with I670T counted along it
Mast/stem cell growth factor receptor Kit (Homo sapiens), P10721 [D816V], sequence (P10721 whole entry D816V): as the sequence (P10721 whole entry T670I) above, with I670T, D816V counted along it

Row | SMILES | inhibition [1] [%] | inhibition [2] [%] | inhibition [3] [%] | inhibition [4] [%] | inhibition [5] [%] | inhibition [6] [%] | inhibition [7] [%] | inhibition [8] [%] | inhibition [9] [%] | inhibition [10] [%] | inhibition [11] [%] | inhibition [12] [%] | inhibition [13] [%] | inhibition [14] [%] | inhibition [15] [%] | inhibition [16] [%] | inhibition [17] [%] | inhibition [18] [%] | inhibition [19] [%] | inhibition [20] [%]
1 | O=C1Nc2ccccc2/C1=C/Nc1ccc2[nH]c(=O)[nH]c2c1 | 84.4 | 3.67 | 10.1 | 13.6 | 71.7 | -0.78 | 21.8 | 3.64 | 11.9 | 5.48 | 13.2 | 10.5 | 30.1 | 7.45 | 23.2 | 1.74 | 7.93 | 7.49 | 14.8 | 6.75
2 | CCS(=O)(=O)c1ccc(OC)c(Nc2nccc(N(C)c3ccc4c(C)n[nH]c4c3)n2)c1 | 88.5 | 6.18 | 23.9 | 5.56 | 6.79 | 0.4 | 11.8 | 26.2 | 60.2 | 7.51 | 37.5 | 45.7 | 85 | 37.7 | 82.8 | -1.04 | 1.84 | 3.86 | 5.71 | 2.51
3 | NS(=O)(=O)c1ccc(Nc2cc(-c3cccc(O)c3)n[nH]2)cc1 | 83.7 | 3.6 | 4.78 | 4.57 | 4.81 | 4.28 | 25.4 | 1.64 | 4.8 | 2.99 | 3.32 | 6.83 | 8.1 | 3.6 | 3.96 | 0.91 | 6.51 | 5.16 | 2.36 | 4.32
4 | NS(=O)(=O)c1ccc(N/N=C2\C(=O)Nc3ccc(Cl)cc32)cc1 | 89.8 | 1.33 | 3.24 | 5.37 | 41.2 | 2.89 | 30.3 | 1.35 | 3.7 | 3.2 | 4.81 | 4.69 | 8.22 | 1.56 | 6.78 | 1.61 | 1.21 | 7.96 | 7.49 | 4.35
5 | N#Cc1c(NC(=O)c2ccccc2F)sc2c1CCCC2 | -1.43 | -1.25 | -3.62 | -0.75 | 0.26 | 2.34 | 2.89 | 0.15 | 4.08 | -1.29 | -0.82 | -0.87 | 0.22 | -0.31 | 0.82 | -1.5 | 0.64 | 10.5 | 4.86 | 1.84
6 | CN(C)c1cc2c(Nc3ccc4c(cnn4Cc4ccccc4)c3)ncnc2cn1 | 3.38 | 4.89 | 2.07 | 3.06 | -0.32 | -2.8 | 2.75 | 5.16 | 22.6 | 1.81 | 3.01 | 2.67 | 13.5 | 2.82 | 10.6 | 6.16 | 40.9 | 5.12 | 0.45 | 1.76
7 | CCOc1nccc2c1nc(-c1nonc1N)n2CC | 10.2 | -2.27 | 3.77 | 4.03 | 6.04 | 4.82 | 7.59 | 1.92 | 3.61 | 1.89 | 2.99 | 3.8 | 6.05 | 2.33 | 4.84 | 3.54 | 6.08 | 4.49 | 11.2 | 3.26
8 | NS(=O)(=O)c1ccc(NC=C2C(=O)Nc3ccc4ncsc4c32)cc1 | 94.3 | 8.42 | 31 | 19.8 | 67.2 | 1.8 | 32 | 5.47 | 30.9 | 4.74 | 17.3 | 11.5 | 47.1 | 7.96 | 40.9 | 3.9 | 16.3 | 18.8 | 62.2 | 23.7
9 | Cc1ccc(Nc2ccnc(Nc3cccc(C(N)=O)c3)n2)cc1O | 42.7 | 14.9 | 54.3 | 2.19 | 5.43 | 3.09 | 21.1 | 29.2 | 72.2 | 4.36 | 15.9 | 61.2 | 90.5 | 56.5 | 88.8 | 1.3 | 11.7 | 5.11 | 6.87 | 5.89
10 | COc1cc(Nc2nccc(-c3cnn4ncccc34)n2)cc(OC)c1 | 97.3 | 1.93 | 9.04 | 80.7 | 98.1 | 65.2 | 92.5 | 2.75 | 19.2 | 4.41 | 34.1 | 3.81 | 29.3 | 2.46 | 23.6 | 1.07 | 16.6 | 4.01 | 14.4 | 6.23
11 | COc1cc2ncnc(Nc3ccc(C)c(O)c3)c2cc1OC | 40.5 | 44 | 88.3 | 3.54 | 2.94 | 5.53 | 35.8 | 25 | 72.2 | 6.58 | 24.8 | 39.7 | 83.9 | 32.6 | 80.8 | 2.64 | 4.97 | 1.61 | 9.16 | 0.51
12 | ON=C1CCc2cc(-c3nc(C4CCNCC4)[nH]c3-c3ccncc3)ccc21 | -4.25 | 2.66 | 5.8 | -0.79 | -1.23 | -2.31 | -1.75 | 0.93 | 6.86 | 1.01 | 1.88 | 0.17 | 2.43 | -0.33 | 0.99 | -0.13 | 2.76 | 0.32 | 4.34 | -1.09
13 | Nc1nccc(C#Cc2cncnc2Nc2ccc(OCc3cccc(F)c3)c(Cl)c2)n1 | 2.68 | 3.2 | 2.1 | 1.97 | 1.54 | -1.72 | 1.13 | 1.54 | 8.03 | 3.49 | 2.75 | 3.62 | 3.49 | 3.64 | 1.57 | 2.77 | 9.35 | 4.74 | 8.47 | 4.37
